From the supplement of paper PMC11417369
Over roughly 25,000 sequences, “ln(normalized median fluorescence intensity)” has its median near 6.7; the highest 2% begin near 10. The sample as a whole holds a higher share of the highest values than the screen did.

System: PfHDP1 homeodomain (GST-tagged)
Assay: gcPBM binding intensity (ln(normalized median fluorescence intensity)); higher = stronger DNA binding
How it was run: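 GST-fused DNA-binding domains of P. falciparum, expressed in E. coli, were applied at about 25 μg on average for 1 h to an Agilent 4 × 180k array of primer-extended double-stranded 36-bp intergenic genomic probes and negative controls. Binding intensity is the highest Masliner-normalised natural-log median intensity across replicate spots of either probe orientation, measured with Alexa488 anti-GST antibody and a 488 nm scan.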

Q: With “TAAATATATATATATTGTACAAAACAAATGTGAATT [XGTACX_site696]” as the sequence, how does the “gcPBM binding intensity (ln)” value read?
A: 7.1

Q: How did the “gcPBM binding intensity (ln)” value turn out when “CATATACAGAAACACACACACACATAAATAAATATA [CACACA_site1343]” was run?
A: 6.84

Q: For “ATTTATATTTAATATACACACATTATTTTTTTATAT [CACACA_site574]”, which “gcPBM binding intensity (ln)” value is on record?
A: 6.86

Q: Which “gcPBM binding intensity (ln)” value does the source give for “AAAAATATTTAAAATACACACATATCTATAATATAT [CACACA_site7032]” here?
A: 6.36

Q: How did the “gcPBM binding intensity (ln)” value turn out when “ATATAGATGCATAATACACACATCAGATAATTAACC [CACACA_site6871]” was run?
A: 6.96

Q: ATATATATATAATAAGTGCAAAAAAAAGAAAAAAAT was tested. Which “gcPBM binding intensity (ln)” value did it give?
A: 9.3

Q: Which “gcPBM binding intensity (ln)” value does the source give for “ATGAAACAGTAACATTGTACTTTTACAAAAAAATAA [XGTACX_site806]” here?
A: 6.25

Q: “AAATATAAAGTGCACACACACAAAAAAAGAAAAAAA [CACACA_site6452]” was tested. Which “gcPBM binding intensity (ln)” value did it give?
A: 8.92

Q: With “CTTTTTTTAATGATAACACACATGTTGTGCATAGAC [CACACA_site3270]” as the sequence, how does the “gcPBM binding intensity (ln)” value read?
A: 10.7

Q: Which “gcPBM binding intensity (ln)” value does the source give for “TATATATATATATGTGCACACCAATTGTATGTAATA [CACACA_site3888]” here?
A: 10.5

Q: How did the “gcPBM binding intensity (ln)” value turn out when “ATATTTATTTATATTACACACATGTGCAATTAAACT [CACACA_site6928]” was run?
A: 10.7

Q: “TATGTGCACCCATGTACATGCGGACATATGTTATAT [TGCATGCA_site383]” was tested. Which “gcPBM binding intensity (ln)” value did it give?
A: 10.6

Q: How did the “gcPBM binding intensity (ln)” value turn out when “ATATCAACTGAATTGTATAGGCGATAAAAGAAAAAA [CACACA_negctrl_site1334]” was run?
A: 6.58

Q: How did the “gcPBM binding intensity (ln)” value turn out when “TAAGAAATAAATAGTACACACATAGACACCCACCCA [CACACA_site8429]” was run?
A: 7.64

Q: Which “gcPBM binding intensity (ln)” value does the source give for “GAAAATAGAAAAAGCACACATATATTTTGGAATGTA [CACACA_site551]” here?
A: 6.5

Q: How did the “gcPBM binding intensity (ln)” value turn out when “ATAAAAATTTATATATGTACTTAATTTTTAATTTTT [XGTACX_site7482]” was run?
A: 5.98

Q: With “TGGGAAAAAATATATGCACACCCCCCAAAAAAAAAA [CACACA_site8696]” as the sequence, how does the “gcPBM binding intensity (ln)” value read?
A: 10.6

Q: For “TCCCTTAATTTTGTGTGTACATATAATATATTTTTA [XGTACX_site2789]”, which “gcPBM binding intensity (ln)” value is on record?
A: 6.76

Q: With “AATAGCTAGCTGTGCACACAAACATATTTTCCAAAT [CACACA_site880]” as the sequence, how does the “gcPBM binding intensity (ln)” value read?
A: 10.3

Q: Which “gcPBM binding intensity (ln)” value does the source give for “ATATATATATAGTGCACACATATAAAATATATATAA [CACACA_site2745]” here?
A: 10.8

Q: Which “gcPBM binding intensity (ln)” value does the source give for “TAGATAAAATGAACATGTACTCATCTTAATATATAT [XGTACX_site34]” here?
A: 6.23

Q: How did the “gcPBM binding intensity (ln)” value turn out when “TTTCATTTGTCGTTATGTACTTATTAAATATTATTA [XGTACX_site7709]” was run?
A: 6.92

Q: “TTGCATTAATTTATGTGTACATATAAATTTTTATTT [XGTACX_site3060]” was tested. Which “gcPBM binding intensity (ln)” value did it give?
A: 6.94

Q: “ATATATATATATTGCACACACAATTATTATTATTAT [CACACA_site2299]” was tested. Which “gcPBM binding intensity (ln)” value did it give?
A: 10.6

Q: ATTTTTTTCTTAGGAGTGCACTTATATTTATTTTAT was tested. Which “gcPBM binding intensity (ln)” value did it give?
A: 10.3
